From PubChem
CHX counter = affects cycloheximide protein synthesis inhibition readout, counter-screen | 300,000 compounds, 12% hits | AID 2314 | max response, % | cell reporter, cycloheximide protein synthesis inhibition counterscreen; in the data active = max response mostly above about 13%, no sharp cut-off; inactive = mostly below about 14%; note: read at 38.3 µM for the half of the compounds with a filed dose; 0% is about no effect
NS1 inh = influenza NS1 inhibition. 270,000 compounds, 0.4% hits. Potency, µM (doses to about 46.1 µM), for inactives: at the top dose activity, positive = more growth. AID 2326; calls by dose curve; note: potency is the fitted concentration of half-maximal effect; actives are rising curves; nearly all actives have a fitted effect of over 50% in size
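In this qHTS, NS1 from influenza A is expressed in budding yeast, where it slows growth. Cells are switched from glucose to 2% galactose medium (pH 6.0, -URA), treated with compound, and growth recovery is read at OD600.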
Shiga toxin inh = Shiga toxin inhibition. Vero cells, Shiga toxin protein synthesis inhibition reporter. inhibition, % at 38.7 µM. 290,000 compounds, 9.2% hits. AID 2315; in the data active = inhibition mostly above about 28%, no sharp cut-off; inactive = mostly below about 43%; note: 0% is about no effect
AmpC inh detg = blocks E. coli AmpC beta-lactamase in detergent assay. AID 485294. AmpC hydrolysis of nitrocefin, absorbance 480 nm, 0.01% Triton. P00811. Potency, µM (top dose mostly 114 µM), inactives show at the top dose activity change, negative = inhibition, usual class: inhibitors. 370,000 compounds, 0.041% hits;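 note: potency is the fitted concentration of half-maximal effect; 0% = no-compound wells and -100% = no-enzyme wells; nearly all actives have a fitted effect of over 25% in size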
Target sequence (P00811 whole entry, looked up): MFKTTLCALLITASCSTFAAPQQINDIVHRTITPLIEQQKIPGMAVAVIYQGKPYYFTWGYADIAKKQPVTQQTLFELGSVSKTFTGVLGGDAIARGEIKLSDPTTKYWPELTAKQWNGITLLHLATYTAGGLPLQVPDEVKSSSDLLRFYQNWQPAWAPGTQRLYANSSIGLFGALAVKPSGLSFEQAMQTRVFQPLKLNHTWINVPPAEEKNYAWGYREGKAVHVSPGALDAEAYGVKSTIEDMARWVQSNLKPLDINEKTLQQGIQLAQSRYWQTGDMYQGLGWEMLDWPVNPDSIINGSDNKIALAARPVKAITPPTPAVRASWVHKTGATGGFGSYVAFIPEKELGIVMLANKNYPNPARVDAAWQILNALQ
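20 mM phosphate pH 7.0 + 0.01% (detergent screen) or 0.0001% Triton X-100; 5.3 nM AmpC reagent; cpd preinc 15 min RT; nitrocefin (800 uM stock) to start; A480 q20 s × 4 min; Activity was normalised to no-enzyme and no-compound control wells.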
AmpC no deterg = AmpC beta-lactamase inhibition without detergent | 330,000 compounds, 0.52% hits | AmpC nitrocefin hydrolysis, absorbance 480 nm, 0.0001% Triton | Potency, µM (doses to about 57.1 µM), without a hit: top-dose activity change, negative = inhibition, most hits filed as inhibitors | AID 485341 | P00811;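 note: potency is the fitted concentration of half-maximal effect; plate controls were no compound for no effect and no enzyme for full effect; nearly all actives have a fitted effect of over 20% in size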
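20 mM phosphate pH 7.0 + 0.01% (detergent screen) or 0.0001% Triton X-100; 5.3 nM AmpC reagent; cpd preinc 15 min RT; nitrocefin (800 uM stock) to start; A480 q20 s × 4 min; Activity was normalised to no-enzyme and no-compound control wells.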
Starred values were filed as active, the others as inactive; ? = inconclusive; / = no result shown; ! = not active in a repeat. The full list was thinned out, with hits kept by preference. Unless noted, calls come from the whole dose curve; as a rule, active = well fitted curve in the direction sought with a large enough effect; inconclusive = small, poorly fitted or top-dose-only effect, or another doubt; inactive = no such curve, though single readings can be large; an effect the other way counts as inactive or inconclusive.

SMILES	CHX counter	NS1 inh	Shiga toxin inh	AmpC inh detg	AmpC no deterg
CCOc1ccc(C(=O)Cn2cnc3ccccc3c2=O)cc1	56.6*	-6.2%	116.9*	-1.3%	-13.4%
CC(=O)N=c1sc2cc(C)ccc2n1C	28.5*	-11.0%	147.4*	3.3%	-14.1%
CSc1cccc(NC(=O)c2cnn3ccccc23)c1	45.4*	-1.5%	76.4*	-0.7%	-29.4%
CCOc1ccc(C(=O)N[C@H](C(=O)Nc2ccccc2OC)C(C)C)cc1	-5.4	-15.1%	-4.1	3.0%	20.2%
CCn1ccc(C(=O)Nc2ccc(Cl)cn2)n1	39.1*	-68.7%	80.5	-9.5%	-12.2%
C/C(=N\NC(=O)C1CC1c1ccccc1)c1cccs1 (stereo not given)	-1.6	-7.2%	-13.6	-1.2%	-20.6%
CC1CCN(C(=O)c2cc(-c3ccc(Cl)c(Cl)c3)on2)CC1	1.2	-31.1%	19.9	-10.0%	-13.9%
COc1ccc2c(Cc3c4ccccc4cc4ccccc34)cncc2c1O	/	-41.1%	/	/	/
CC(C)n1cc(CN2CCC(C(=O)Nc3ccc(Oc4ccccc4F)cc3)CC2)cn1	-5.6	-12.2%	-14.1	-4.3%	90.3%
COc1ccc(C(=O)Nc2ccc3ccccc3n2)cc1OC	29.2*	-2.5%	/	?	26.6%
CCc1ccc(CNC(=O)c2ccc3nc(C4CCCCC4)oc3c2)nc1	46.0*	-43.2%	32.6*	-4.6%	49.2%
O=C(c1cc(-c2ccc(Cl)c(Cl)c2)on1)N1CCOCC1	17.0*	8.1%	45.4*	-5.1%	-1.7%
O=C(/C=C/c1cccs1)NC(=S)Nc1ccccc1	32.5*	-1.9%	122.6*	-4.1%	-52.3%
CCOC(=O)Cn1c(=O)n(C2CCCCC2)c2nc(-c3cccc(C)c3)nc(C(N)=O)c21	/	/	/	7.8%	/
O=C1CCNc2ccc(-c3ccccc3)cc21	37.5*	-16.3%	74.8*	-20.6%	-13.9%
Cc1ccccc1-c1nc(SCC(=O)NCC2CCCO2)c2c(=O)n(C)c(=O)n(C)c2n1 (stereo not given)	/	/	/	-0.4%	/
CCN(CC)C(=O)C1=CC(c2ccc3c(c2)OCO3)=NS(=O)(=O)N1C	/	/	/	2.6%	/
O=C(COC(=O)C12CC3CC(CC(Br)(C3)C1)C2)N1CCOCC1	12.6	/	17.1	3.7%	9.9%
CCOc1ccc(-n2cc(-c3ccc(OC)c(OC)c3)[nH]c2=S)cc1	10.0	/	24.6	-2.5%	0.2%
COc1cc2c(cc1NC(=O)C(C)OC(=O)C1CC(=O)N(Cc3ccco3)C1)oc1ccccc12 (stereo not given)	38.4*	-112.5%	72.5	-9.1%	140.4%
O=C(O)C1Nc2c(O)cc(Cl)c([N+](=O)[O-])c2C2C=CCC12 (stereo not given)	-5.4	/	-9.2	39.8µM*	7.08µM*
Nc1ncc(S(=O)(=O)NCc2cccc(Cl)c2)cn1	/	/	/	5.7%	/
COc1ccc(C(=O)Nc2ccc3c(c2)OCCO3)cc1[N+](=O)[O-]	17.9*	/	30.6*	-0.4%	-21.5%
O=C(COC(=O)c1cccc(S(=O)(=O)N2CCOCC2)c1)c1ccccc1	40.5*	-8.6%	99.6*	-1.6%	23.0%
Nc1ccc2oc(-c3ccccc3Cl)nc2c1	20.6*	?	36.1*	-1.2%	-30.1%
SMILES	CHX counter	NS1 inh	Shiga toxin inh	AmpC inh detg	AmpC no deterg
CC(/C=C/c1ccco1)=N/NC(=O)Cc1cccs1	14.3*	17.6%	-29.6	-3.1%	-18.2%
Cc1cc(C(=O)N/N=C/c2cc(N=Nc3ccccc3)ccc2O)n[nH]1	16.7*	-3.5%	18.0	-11.3%	-11.8%
COc1ccc(-n2c(=O)c3c4c(sc3n(Cc3ccc(C)cc3C)c2=O)CCC4)c(OC)c1	/	/	/	-3.6%	/
Cc1ccc(C(O)(C(=O)NNc2ccc3ccccc3n2)c2ccc(C)cc2)cc1	13.0*!	14.9%	-3.4	?	-47.0%
O=C(CN1C(=O)C2CC=CCC2C1=O)Nc1nc2ccc(F)cc2s1 (stereo not given)	21.4	/	17.3	-8.7%	-8.9%
CCCn1c(/C=C/c2cc[n+](C)cc2)nc2ccccc21	-2.6	14.0%	-6.4	?	-9.8%
Cc1ccc(CC2CC(=O)N(CCc3ccccc3)C2=O)cc1 (stereo not given)	19.4*	-10.9%	59.4	7.0%	28.2%
Cn1c(=O)c2cc(C(=O)NCCCN3CCN(c4ccc(F)cc4)CC3)sc2c2ccccc21	/	/	/	-0.3%	/
